Assay outcomes (PubChem BioAssay)
Hits are enriched below; roughly 12% of the tested compounds scored in any of these assays.
NS1 inh – qHTS Assay for Inhibitors of Influenza NS1 Protein Function; Potency, µM (doses to about 46.1 µM); 270,000 tested, 0.4% active; also: actives are rising curves; nearly all actives have a fitted effect of over 50% in size
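OD600 was taken as the measure of yeast growth restored by compound in an NS1-expressing S. cerevisiae strain. Cells had been washed out of glucose medium and diluted 1:100 into galactose -URA medium, pH 6.0.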
SARS PLpro yeast – qHTS of Yeast-based Assay for SARS-CoV PLP. S. cerevisiae expressing SARS-CoV PLpro, growth rescue. Potency, µM (doses to about 32.9 µM), most hits filed as activators. 330,000 tested, 0.19% active. AID 485353, 2010; also: nearly all actives have a fitted effect of over 55% in size
Cycloheximide cs – Cycloheximide Counterscreen for Small Molecule Inhibitors of Shiga Toxin; cell reporter, cycloheximide protein synthesis inhibition counterscreen; max response, %; 300,000 tested, 12% active; in the data active = max response mostly above about 13%, no sharp cut-off; inactive = mostly below about 14%; also: read at 38.3 µM for the half of the compounds with a filed dose
Shiga inhibitor – A qHTS for Small Molecule Inhibitors of Shiga Toxin | Vero cells, Shiga toxin protein synthesis inhibition reporter | inhibition, % at 38.7 µM | 290,000 tested, 9.2% active; in the data active = inhibition mostly above about 28%, no sharp cut-off; inactive = mostly below about 43%
Numbers stand for hits; - = inactive; ? = inconclusive; . = not tested or not shown; [ ] = dose if it differs, or a comment. Unless noted, calls follow the shape of the full dose curve.

SMILES | NS1 inh | SARS PLpro yeast | Cycloheximide cs | Shiga inhibitor
Nc1nnc(SCC(=O)N2CCCCC2)s1 | - | - | - | -
Cc1noc(C)c1S(=O)(=O)Nc1ccc(C(=O)N2CCC(C)CC2)cc1 | . | - | - | -
O=C(/C=C/c1ccccc1)NCc1cccnc1 | - | - | - | -
CCOC(=O)C1CCN(S(=O)(=O)c2ccc(Cl)cc2)CC1 | - | - | - | -
Cc1ccnc(NC(=S)NC(=O)/C=C/c2ccc(Cl)cc2)c1 | - | - | 26 | 26
N#Cc1cccc(S(=O)(=O)NCC(=O)NCc2ccc3c(c2)OCO3)c1 | . | - | . | .
C/C(=N\NC(=O)c1ccn(C)n1)c1ccc(NC(=O)c2cccc(F)c2)cc1 | - | - | 58 | 170
O=C(Cc1ccccc1)Nc1ccc(NC(=O)C2CCCCC2)nc1 | - | - | - | -
CCCCN(C)Cc1c(C)[nH]c2ccccc2c1=O | - | - | - | -
CC(=NNC(=O)c1cc(C)nc2ccccc12)c1ccc(N2CCOCC2)cc1 | . | - | . | .
O=C(CNC(=O)c1sc2ccccc2c1Cl)Nc1ccccc1F | . | - | . | .
COc1ccc(NC(=S)Nc2ccc3snnc3c2)cc1 | - | - | 24 | 34
COc1ccc(/C=N/Nc2nc(C)cc(-c3ccccc3)n2)cc1OC | - | - | - | -
Nc1c(Cl)ncnc1N/N=C/c1cccc(O)c1 | - | - | 26.4 | 49.7
Cc1cc(C(=O)O)ccc1-c1ccc(/C=C2\SC(=O)N(CC(=O)Nc3ccc4c(c3)OCO4)C2=O)o1 | - | - | - | -
COc1cc(/C=N\NC(=O)c2ccc(-c3ccccc3)cc2)cc(OC)c1O | - | - | 15 | -
CCOc1ccc(NC(=O)NC2(C(=O)NCc3ccco3)CCCCC2)cc1 | - | - | - | -
Cc1cccc(OCCn2c(S(=O)(=O)O)nc3ccccc32)c1 | - | - | - | -
N#CN1CCC(NS(=O)(=O)c2ccc(C(F)(F)F)cc2)C1 (stereo not given) | . | - | . | .
COc1ccc2sc(NC(C)=O)nc2c1 | - | - | 34 | 64
CC(=O)OCC(CO)OC(C)=O (stereo not given) (tested in a mixture with another compound) | . | . | - | -
Fc1ccc(N/N=C2/CC(c3ccccc3)Oc3ccccc32)c(F)c1 (stereo not given) | - | - | 26 | 52
CC/C(=N\NC(=S)Nc1ccccc1)c1c(O)[nH]c(=O)[nH]c1=O | - | - | 29 | 32
COc1ccco1 | . | . | - | -
O=C(/C=C/c1ccco1)N1CCC(Cc2ccccc2)CC1 | . | - | 26 | 84
SMILES | NS1 inh | SARS PLpro yeast | Cycloheximide cs | Shiga inhibitor
O=C(CN1CC(=O)Nc2ccccc21)NCCc1ccc(Cl)cc1Cl | . | - | - | -
O=C(NCc1ccc2c(c1)OCO2)C1CCCCC1 | - | - | 13 | 42
O=C(Nc1cccc(S(=O)(=O)N2CCCC2)c1)c1cc(-c2ccccn2)nc2ccccc12 | . | - | - | -
O=C(Nc1ccc(F)cc1F)c1cc(-c2ccco2)on1 | - | - | 30.7 | 93.3
Cc1cccc(Nc2cc(C)c3c(O)cccc3n2)c1C | - | - | 32 | 92
C/C(=N\NC(=O)Cc1ccccc1)c1cccs1 | - | - | - | -
O=C(Nc1cccc(-c2nc3ccccc3s2)c1)C1=COCCO1 | - | - | 44 | 50
Cc1cc(NC(=O)c2cccnc2Cl)ccc1NC(=O)c1cc2ccccc2o1 | - | - | - | -
CC(=O)c1ccc(N2CCC(C)CC2)c(F)c1 | . | - | 28.8 | -
CN(C)Cc1c(O)ccc2c(-c3ccccc3)cc(=O)oc12 | - | - | - | -
COc1cc2c(cc1NC(=O)c1cccc(F)c1)CCCC2 | - | - | 36 | 67
O=C(CSCc1ccccc1)Nc1ccc(F)c(F)c1 | - | - | 47.3 | 72.6
CCCCN(C(=O)c1[nH]c(C)c(C(C)=O)c1C)c1c(N)n(CCCC)c(=O)[nH]c1=O | . | - | . | .
CS(=O)(=O)N1CCN(c2ccc([N+](=O)[O-])cc2C(F)(F)F)CC1 | - | - | 8.9 | -
COc1ccc2oc(C(=O)N(C)CCOc3ccccc3)c(C)c2c1 | - | - | 38 | 83
O=C(c1ccco1)N1CCN(Cc2ccccc2Br)CC1 | - | - | 34.1 | 56.2
CCN(CC)S(=O)(=O)c1cccc(C(=O)Oc2cccc(NC(=O)c3cccs3)c2)c1 | ? | ? | 25 | -
Cc1ccc(-c2nc3ccccc3c(=O)n2NC(=O)c2cccs2)cc1 | - | - | - | -
CC1CCC2(CC1)NC(=O)N(CC(=O)Nc1cccc(S(=O)(=O)N3CCCC3)c1)C2=O (stereo not given) | . | - | . | .
CCN(CC)S(=O)(=O)c1ccc(NC(=O)c2cccs2)cc1 | - | - | - | -
O=C(c1ccccc1)C1C(c2ccccc2)C1[N+](=O)[O-] (stereo not given) | - | - | - | -
CCOc1ccc(CNCc2ccccc2Cl)cc1 | - | - | 32 | 51
CC(=O)N[C@@H]1CONC1=O | - | . | . | .
CCCCn1c(N)c(N(CC(C)C)C(=O)c2cc(S(=O)(=O)N3CCCCC3)ccc2C)c(=O)[nH]c1=O | . | - | . | .
COc1cccc(C(=O)Nc2cccc(OC(C)=O)c2)c1 | - | - | 45 | 52
SMILES | NS1 inh | SARS PLpro yeast | Cycloheximide cs | Shiga inhibitor
O=C(Nc1ccc(S(=O)(=O)N2CCOCC2)cc1)c1ccc(Br)o1 | - | - | - | -
CCc1ccc(-c2cn3nc(C)c(C)nc3n2)cc1 | - | - | - | -
CC(C)(C)c1cc(NCCCn2ccnc2)n2ncc(-c3ccccc3)c2n1 | - | - | 37 | 67
COc1cccc(C(=O)Nc2ccc(C(=O)O)cc2)c1 | - | - | - | -
CCOC(=O)c1cnn(-c2ccccc2)c1NC(=O)CN1CCOCC1 | - | - | - | -
Cc1ccc(C)c(OCc2cc(C(=O)N3CCN(C(=O)c4ccco4)CC3)no2)c1 | - | - | 41.7 | 78.3
O=C(Nc1ccc(S(=O)(=O)N2CCCC2)cc1)c1cnccn1 | - | - | - | -
O=C(/C=C/c1cn(CC(O)CN2CCCCC2)c2ccccc12)c1ccccc1 (stereo not given) | - | - | - | -
O=C(NCc1cccs1)c1ccccc1 | - | - | - | -
COc1cccc(C(=O)/C=C/c2ccc(OCC#N)c(OC)c2)c1 | - | - | 39.5 | 15.8
COc1ccc2c(c1)cc(C(=O)N[C@H](C(=O)N1CCC(C(=O)O)CC1)C(C)C)n2C | - | - | - | -
O=C(Nc1ccc(Cl)cc1)NC1CCCCNC1=O (stereo not given) | - | - | 28.4 | 46.2
CCCCOc1ccc(C(=O)Nc2cc(C)c(OCC(=O)N3CCOCC3)c(C)c2)cc1 | - | - | 22 | -
O=C(Cn1cnc2ccccc21)N1CCN(S(=O)(=O)c2ccccc2)CC1 | - | - | - | -
Cc1nnc(N2C(=O)C(O)=C(C(=O)c3ccco3)C2c2ccc(C(C)C)cc2)s1 (stereo not given) | - | - | 39.7 | 64.3
CC1CN(C(=O)CNC(=O)Cc2cccc3ccccc23)CC(C)O1 (stereo not given) | . | - | . | .
CCS(=O)(=O)n1nc(-c2ccc(C)cc2)nc1N | - | - | 9.4 | -
O=C(CSc1ccc(-c2ccccn2)nn1)c1ccccc1 | . | ? | 49 | 87
